# TDP1 cell CPT – growth inhibition of DT40 Tdp1-/-;hTDP1 cells with camptothecin (screen for TDP1 inhibitors) | 12% of 420,000 active | chicken DT40 Tdp1-/-;hTDP1 cells + 20 nM CPT, ATP luminescence, 48 h | Potency, µM (top dose mostly 46.2 µM), for inactives: top-dose activity change, negative = growth inhibition, most hits filed as inhibitors; note: potency is the fitted concentration of half-maximal effect; nearly all actives have a fitted effect of over 55% in size
#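 Chicken DT40 Tdp1-/- cells complemented with human TDP1, 400 cells/well, exposed to compounds plus 20 nM camptothecin for at least 48 h at 37 C; viability read as ATP content by CellTiter-Glo luminescence.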
# DT40 TDP1 no CPT – qHTS for Inhibitors of human tyrosyl-DNA phosphodiesterase 1 (TDP1): qHTS in cells in absence of CPT | Potency, µM (highest dose often 46.2 µM), for the others: at the top dose activity change, negative = growth inhibition, usual class: inhibitors | 15% of 420,000 active | AID 686978, 2013 | DT40 Tdp1-/- hTDP1 cells, no CPT, ATP luminescence, 48 h; note: potency is the fitted concentration of half-maximal effect; nearly all actives have a fitted effect of over 55% in size
#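 No-CPT arm: Tdp1-/-;hTDP1 DT40 cells (400/well) plus compounds, incubated ≥48 hr at 37 °C. Readout CellTiter-Glo luminescence.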
# HT1080 IDH1KD tx – HT-1080 IDH1 knockdown cell toxicity (counter line); HT-1080 IDH1 knockdown viability, ATP luminescence, 48 h; Potency, µM (series often up to 46.1 µM), inactives show at the highest dose activity, negative = toxicity, usual class: cytotoxic; 2% of 360,000 active; AID 686971;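 note: potency is the fitted concentration of half-maximal effect; 0% = DMSO wells and -100% = cell-free medium wells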
#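 Viability of IDH1-knockdown HT-1080 fibrosarcoma cells was assessed by CellTiter-Glo after 48 h at 37 °C with titrated compound; concentration-effect curves were classified by fit quality and response size.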
# HT1080-NT tox – kills 2HG-producing HT-1080-NT fibrosarcoma cells. HT-1080-NT fibrosarcoma viability, CellTiter-Glo ATP luminescence, 48 h. Potency, µM (titrated, usually from 46.1 µM), for the others: top-dose activity, negative = less viability, most hits filed as cytotoxic. 1.6% of 360,000 active. AID 686970;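 note: NT is the 2HG producing partner of a matched IDH1 knockdown line; potency is the fitted concentration of half-maximal effect; 0% = DMSO-treated cells and -100% = media-only wells without cells; nearly all actives have a fitted effect of over 55% in size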
#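 Read-out is CellTiter-Glo luminescence after 10 minutes at room temperature, following 48 hours' compound treatment of HT-1080-NT cells (750 cells/well, RPMI, 5% FBS, 37 degrees C).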
# IL1B secr inh – inflammasome signaling inhibition, IL-1 beta readout; 4.7% of 360,000 active; AID 743279; activity change, % at 57.5 µM; THP-1 LPS/ATP IL-1B secretion, AlphaLISA, 16 h; active compounds read low; in the data active = activity change below about -50%; inconclusive = mostly about -30% to -49%
#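 Secreted IL-1B measured by AlphaLISA bead assay after 16 h compound exposure of THP-1 cells; compounds (final up to 57.5 uM) added 1 h before LPS (250 ng/mL) and ATP (1.25 mM) stimulation; lower signal means less secretion.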
# ALOX12 inh – blocks human arachidonate 12S-lipoxygenase; Potency, µM (titrated, usually from 108 µM), for inactives: at the highest dose activity change, negative = inhibition, usual class: inhibitors; P18054; purified 12hLO, xylenol orange hydroperoxide absorbance; 1.1% of 580,000 active; note: potency is the fitted concentration of half-maximal effect
# Target sequence (P18054 whole entry, looked up): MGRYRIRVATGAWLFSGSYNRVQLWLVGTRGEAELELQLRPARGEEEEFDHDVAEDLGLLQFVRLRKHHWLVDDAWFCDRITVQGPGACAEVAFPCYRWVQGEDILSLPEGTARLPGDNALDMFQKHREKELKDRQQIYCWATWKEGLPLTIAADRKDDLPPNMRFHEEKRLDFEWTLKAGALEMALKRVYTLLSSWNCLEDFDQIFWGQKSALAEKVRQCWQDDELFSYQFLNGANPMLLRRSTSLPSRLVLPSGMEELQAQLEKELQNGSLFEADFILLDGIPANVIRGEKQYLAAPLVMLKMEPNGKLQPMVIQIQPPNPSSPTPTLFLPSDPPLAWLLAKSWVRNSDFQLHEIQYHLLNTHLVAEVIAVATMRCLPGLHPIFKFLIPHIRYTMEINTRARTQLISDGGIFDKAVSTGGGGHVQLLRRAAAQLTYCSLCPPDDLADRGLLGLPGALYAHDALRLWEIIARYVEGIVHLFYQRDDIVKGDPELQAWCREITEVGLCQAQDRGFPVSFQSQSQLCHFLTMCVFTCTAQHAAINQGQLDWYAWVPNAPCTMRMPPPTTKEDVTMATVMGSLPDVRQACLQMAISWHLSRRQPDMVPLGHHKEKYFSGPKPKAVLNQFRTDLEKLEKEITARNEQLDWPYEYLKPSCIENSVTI
#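 Hydroperoxide product was detected by ferrous iron/xylenol orange as the 573 to 405 nm absorbance ratio. Arachidonic acid at 40 uM (final) was turned over for 30 min at room temperature by 150 nM human 12hLO, pH 7.0 Hepes buffer, after 15 min compound preincubation.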
# An asterisk follows results filed as active; ? = inconclusive; nt = not tested or not shown; [ ] = another dose, or the depositor's remark. This is one part of a sample in which hits are shown more often than they occur. Unless noted, calls come from the whole dose curve; as a rule, active = well fitted curve in the direction sought with a large enough effect; inconclusive = small, poorly fitted or top-dose-only effect, or another doubt; inactive = no such curve, though single readings can be large; an effect the other way counts as inactive or inconclusive. Unless noted, % is set by controls: 0 for no effect and ±100 for the full control effect.
SMILES,TDP1 cell CPT,DT40 TDP1 no CPT,HT1080 IDH1KD tx,HT1080-NT tox,IL1B secr inh,ALOX12 inh
CC1CC(C)CN(C(=O)c2ccc(NC(=O)c3ccc(=O)[nH]c3)cc2)C1 (configuration not stated),0%,-23%,-4%,-6%,6,15%
CO[C@H]1C[C@@H]2CC[C@@H](C)[C@@](O)(O2)C(=O)C(=O)N2CCCC[C@H]2C(=O)O[C@H]([C@H](C)C[C@@H]2CC[C@@H](O)[C@H](OC)C2)CC(=O)[C@H](C)C=C(C)[C@@H](O)[C@@H](OC)C(=O)[C@H](C)C[C@H](C)/C=C/C=CC=C1C,0.0024µM*,0.0047µM*,nt,nt,nt,nt
CN(N=O)c1ccc(/C=C/c2ccnc3ccccc23)cc1,7.9µM*,5.6µM*,nt,nt,nt,nt
COc1ccc(-c2noc(CSc3nnc(-c4ccncc4)n3-c3ccc(OC)cc3)n2)cc1,23µM*,?,nt,nt,nt,-10%
COC(=O)[C@@]1(Cc2ccc(F)cc2)[C@H]2c3cc(C(=O)N4CCCC4)n(CCF)c3C[C@H]2CN1C(=O)c1ccccc1,23µM*,23µM*,-14%,?,?,1%
Cc1ccc(-c2nsc(NC(=O)c3oc4ccc(F)cc4c3C)n2)s1,nt,nt,nt,nt,nt,9%
Cc1ccc(CN2C(=O)[C@@H]3C[C@@H](O)CN3C3(CN(C(C)C)C3)C2=O)o1,nt,nt,nt,nt,nt,24%[176 µM]
Cc1onc(-c2ccccc2)c1C(=O)N1CCCc2ccccc21,?,16µM*,-5%,5%,42,-28%
CC(C)(C)NC(=O)CCSc1nc(-c2ccc3c(c2)OCO3)cc(C(F)(F)F)n1,nt,nt,nt,nt,nt,0%
CCCNC(=O)C1(C)CCCN(C(=O)c2cc(C)n(C(C)(C)C)n2)C1 (configuration not stated),?,?,12%,20%,27,-12%
COC(=O)[C@@]12C[C@@H](CC(=O)NCc3ccc(C)o3)C(=O)N(Cc3ccco3)C1=CCC(C)(C)C2,?,?,-11%,1%,-11,?
OC(CCCN1CCCCC1)(c1ccccc1)c1ccc(C(F)(F)F)cc1 (configuration not stated),?,18µM*,?,?,-22,-8%
CC(=O)Nc1cccc(-c2ccnc3c2CC(C)(C(=O)Nc2cccc(NS(C)(=O)=O)c2)O3)c1 (configuration not stated),-7%,-28%,-26%,-16%,-19,3%
COc1cccc(CNC(=O)c2cc3cc(C)ccc3[nH]2)c1,nt,nt,nt,nt,nt,1%
COC(=O)c1sc2nc(C)cc(C)c2c1N,-24%,-7%,0%,3%,-24,-8%
CCCCOc1ccc(CNC(=O)c2ccc(NC(=O)N3CCCCc4ccccc43)cc2)cc1,18µM*,26µM*,nt,nt,nt,-23%
Cc1ccc(OCc2cc(C(=O)N(C)Cc3cc(C4CC4)n[nH]3)no2)cc1C,?,23µM*,8%,-16%,3,-1%
OC(COc1ccc(CNCCc2ccc(C(F)(F)F)cc2)cc1)CN1CCCCC1 (configuration not stated),4.6µM*,5.8µM*,23µM*,23µM*,-24,-14%
CC(NCc1cc(Br)ccc1OCC(=O)NCc1ccccc1)c1ccccc1 (configuration not stated),?,?,-18%,-3%,-68*,?
Cc1ccc(NC(=O)CN(C)C(=O)CSc2ccccc2F)cc1,1%,-16%,-2%,3%,-1,?
COCCSc1ccccc1C(=O)Nc1ccc(Br)cc1,?,?,-1%,5%,-8,35µM*
COc1ccc(-c2noc([C@@H]3CCCN3C(=O)c3cc(C)cc(C)c3)n2)cc1,nt,nt,nt,nt,nt,44%

# From PubChem
